In PMC7862700, “An all-to-all approach to the identification of sequence-specific readers for epigenetic DNA modifications on cytosine” one finds binding signal data, which are given here for one sequence.

Experiment in all cases: DAPPL (digital affinity profiling via proximity ligation, sequencing); 10 mM Tris-HCl pH 7.5, 50 mM NaCl, 1 mM DTT, 4% glycerol, room temperature, 30 min; GST-TFs on glutathione beads, 16-mer random dsDNA library, 0.1% formaldehyde crosslink after washing; high values mean tight binding
In one experiment the target is T1, FEV (Homo sapiens, UniProt Q99581 1-238).
T1 sequence: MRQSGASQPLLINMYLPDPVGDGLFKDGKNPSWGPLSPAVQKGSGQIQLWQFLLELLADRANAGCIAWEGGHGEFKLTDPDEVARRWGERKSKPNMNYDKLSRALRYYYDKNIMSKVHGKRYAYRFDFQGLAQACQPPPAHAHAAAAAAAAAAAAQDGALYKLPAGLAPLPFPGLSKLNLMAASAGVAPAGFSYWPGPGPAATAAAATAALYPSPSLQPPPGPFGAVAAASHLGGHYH
The conditions noted are these: protein: recombinant; tags: N-terminal GST; dsDNA, one strand shown. In short, it runs like this:
(§1)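 Beads coated with glutathione captured GST-fused human transcription factors that had been expressed in yeast, and the factors were then given DNA barcodes and pooled with a tag-only sample. The pools were incubated with 200 nmole of a random double-stranded 16-mer DNA library in Tris/NaCl/DTT/glycerol buffer for 30 min at room temperature, washed, crosslinked with 0.1% formaldehyde and proximity-ligated with BsaI/T4 ligase at 37 °C for 1 h. PCR amplification and Illumina NextSeq500 sequencing came last. Binding signal is each hexamer's read frequency for a factor divided by its frequency for the tag-only sample.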

The target in another experiment is ETV5 (Homo sapiens, UniProt P41161 1-510). To be noted: protein: recombinant; tags: N-terminal GST; dsDNA, one strand shown. In short, it runs like this:
as §1

The next experiment addresses HSF1 (Homo sapiens, UniProt Q00613 1-529). The conditions noted are these: protein: recombinant; tags: N-terminal GST; chain copies: 3; dsDNA, one strand shown. In short, it runs like this:
as §1

The next experiment has as its target T2, SPIC (Homo sapiens, UniProt Q8N5J4 1-248).
T2 sequence: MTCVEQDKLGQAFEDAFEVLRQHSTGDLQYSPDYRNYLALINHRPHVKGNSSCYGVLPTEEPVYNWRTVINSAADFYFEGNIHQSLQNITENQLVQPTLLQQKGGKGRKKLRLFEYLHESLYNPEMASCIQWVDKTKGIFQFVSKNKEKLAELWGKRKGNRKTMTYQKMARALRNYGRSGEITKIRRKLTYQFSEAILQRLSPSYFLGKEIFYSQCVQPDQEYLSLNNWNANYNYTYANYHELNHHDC
To be noted: protein: recombinant; tags: N-terminal GST; dsDNA, one strand shown. In short, it runs like this: as §1

For a further experiment, the target named is ELF4 (Homo sapiens, UniProt Q99607 1-663). To be noted: protein: recombinant; tags: N-terminal GST; dsDNA, one strand shown. In short, it runs like this:
as §1

Another experiment addresses T3, ELK4 (Homo sapiens, UniProt P28324-2 1-405).
T3 sequence: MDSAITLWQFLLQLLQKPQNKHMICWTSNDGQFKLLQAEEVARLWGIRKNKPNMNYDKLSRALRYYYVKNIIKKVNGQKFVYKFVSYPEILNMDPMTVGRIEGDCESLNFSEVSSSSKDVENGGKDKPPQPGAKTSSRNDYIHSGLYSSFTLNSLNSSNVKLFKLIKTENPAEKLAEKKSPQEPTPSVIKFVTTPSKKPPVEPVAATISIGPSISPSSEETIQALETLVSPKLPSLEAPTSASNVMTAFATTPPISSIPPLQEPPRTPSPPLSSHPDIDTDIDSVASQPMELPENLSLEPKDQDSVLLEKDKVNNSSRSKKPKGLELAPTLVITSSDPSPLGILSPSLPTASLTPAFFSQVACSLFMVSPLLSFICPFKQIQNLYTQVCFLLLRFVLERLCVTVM
The conditions noted are these: protein: recombinant; tags: N-terminal GST; dsDNA, one strand shown. The essentials:
as §1

In another experiment the target is T4, ETV2 (Homo sapiens, UniProt O00321 1-342).
T4 sequence: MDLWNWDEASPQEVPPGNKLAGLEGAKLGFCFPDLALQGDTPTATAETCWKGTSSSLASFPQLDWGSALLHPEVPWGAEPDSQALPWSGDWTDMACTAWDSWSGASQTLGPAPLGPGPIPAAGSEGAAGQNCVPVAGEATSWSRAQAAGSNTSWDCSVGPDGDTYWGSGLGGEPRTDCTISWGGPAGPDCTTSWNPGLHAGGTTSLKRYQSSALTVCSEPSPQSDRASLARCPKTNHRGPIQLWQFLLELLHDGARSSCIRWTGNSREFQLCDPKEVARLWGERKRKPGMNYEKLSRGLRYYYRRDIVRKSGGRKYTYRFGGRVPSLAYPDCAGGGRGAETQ
To be noted: protein: recombinant; tags: N-terminal GST; dsDNA, one strand shown. The essentials:
as §1

Another experiment concerns the target T5, ELF3 (Homo sapiens, UniProt P78545 1-371).
T5 sequence: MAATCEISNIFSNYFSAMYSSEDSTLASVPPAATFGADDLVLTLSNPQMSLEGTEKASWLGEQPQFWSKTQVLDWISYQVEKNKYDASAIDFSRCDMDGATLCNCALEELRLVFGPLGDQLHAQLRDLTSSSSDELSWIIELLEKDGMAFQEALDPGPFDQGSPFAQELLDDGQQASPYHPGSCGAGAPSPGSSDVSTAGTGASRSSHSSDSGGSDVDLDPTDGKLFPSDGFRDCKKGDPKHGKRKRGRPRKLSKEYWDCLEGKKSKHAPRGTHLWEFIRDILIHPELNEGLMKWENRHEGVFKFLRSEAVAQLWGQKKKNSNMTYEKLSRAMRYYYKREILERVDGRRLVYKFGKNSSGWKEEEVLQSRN
The conditions noted are these: protein: recombinant; tags: N-terminal GST; dsDNA, one strand shown. The essentials: as §1

The target of the next experiment is CRX (Homo sapiens, UniProt O43186 1-299). To be noted: protein: recombinant; tags: N-terminal GST; dsDNA, one strand shown. In short, it runs like this: as §1
A further experiment deals with ETV1 (Homo sapiens, UniProt P50549 1-477). The conditions noted are these: protein: recombinant; tags: N-terminal GST; dsDNA, one strand shown. In short, it runs like this:
as §1

The next experiment deals with T6, ERF (Homo sapiens, UniProt P50548 1-548).
T6 sequence: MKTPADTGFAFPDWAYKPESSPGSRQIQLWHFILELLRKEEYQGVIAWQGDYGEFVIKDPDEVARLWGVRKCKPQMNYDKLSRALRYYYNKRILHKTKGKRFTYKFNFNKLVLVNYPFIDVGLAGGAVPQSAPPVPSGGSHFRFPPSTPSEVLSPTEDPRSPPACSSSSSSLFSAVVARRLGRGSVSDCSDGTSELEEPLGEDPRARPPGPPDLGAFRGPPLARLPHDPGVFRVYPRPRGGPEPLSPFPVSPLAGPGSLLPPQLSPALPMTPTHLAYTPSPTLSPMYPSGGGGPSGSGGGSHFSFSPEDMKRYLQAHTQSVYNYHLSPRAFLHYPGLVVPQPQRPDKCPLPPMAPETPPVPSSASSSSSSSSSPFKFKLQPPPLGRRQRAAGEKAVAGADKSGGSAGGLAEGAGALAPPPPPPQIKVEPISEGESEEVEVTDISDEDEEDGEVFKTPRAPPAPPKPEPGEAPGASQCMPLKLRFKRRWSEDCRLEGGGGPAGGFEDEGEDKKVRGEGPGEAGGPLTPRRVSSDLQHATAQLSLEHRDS
The conditions noted are these: protein: recombinant; tags: N-terminal GST; dsDNA, one strand shown. In short, it runs like this:
as §1

The target of another experiment is T7, ETV3L (Homo sapiens, UniProt Q6ZN32 1-361).
T7 sequence: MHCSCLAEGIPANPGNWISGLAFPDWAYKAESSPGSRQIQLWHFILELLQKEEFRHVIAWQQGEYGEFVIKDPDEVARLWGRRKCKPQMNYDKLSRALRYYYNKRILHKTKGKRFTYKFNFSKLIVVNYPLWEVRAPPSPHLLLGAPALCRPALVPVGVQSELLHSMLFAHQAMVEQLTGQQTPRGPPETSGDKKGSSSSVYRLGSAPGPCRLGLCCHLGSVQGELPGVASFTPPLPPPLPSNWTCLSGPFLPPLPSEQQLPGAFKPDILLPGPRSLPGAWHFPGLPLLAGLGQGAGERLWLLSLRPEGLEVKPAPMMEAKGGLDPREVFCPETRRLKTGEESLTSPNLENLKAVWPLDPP
The conditions noted are these: protein: recombinant; tags: N-terminal GST; dsDNA, one strand shown. In short, it runs like this:
as §1

Another experiment concerns the target T8, ETS2 (Homo sapiens, UniProt P15036 1-469).
T8 sequence: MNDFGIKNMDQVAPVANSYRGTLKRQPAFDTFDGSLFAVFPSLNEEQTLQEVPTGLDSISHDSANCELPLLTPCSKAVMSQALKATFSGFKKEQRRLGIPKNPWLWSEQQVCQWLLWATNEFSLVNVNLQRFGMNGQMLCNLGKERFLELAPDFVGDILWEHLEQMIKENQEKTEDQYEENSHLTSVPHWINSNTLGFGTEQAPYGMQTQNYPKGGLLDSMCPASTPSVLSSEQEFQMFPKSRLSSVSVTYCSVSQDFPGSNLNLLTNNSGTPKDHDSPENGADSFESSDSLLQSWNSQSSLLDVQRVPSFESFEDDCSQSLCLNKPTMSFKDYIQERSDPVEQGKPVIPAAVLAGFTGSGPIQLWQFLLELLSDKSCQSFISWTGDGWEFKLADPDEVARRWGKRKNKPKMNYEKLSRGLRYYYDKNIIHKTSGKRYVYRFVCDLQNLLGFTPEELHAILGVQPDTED
To be noted: protein: recombinant; tags: N-terminal GST; dsDNA, one strand shown. The essentials:
as §1

The target of another experiment is T9, SPDEF (Homo sapiens, UniProt O95238 1-335).
T9 sequence: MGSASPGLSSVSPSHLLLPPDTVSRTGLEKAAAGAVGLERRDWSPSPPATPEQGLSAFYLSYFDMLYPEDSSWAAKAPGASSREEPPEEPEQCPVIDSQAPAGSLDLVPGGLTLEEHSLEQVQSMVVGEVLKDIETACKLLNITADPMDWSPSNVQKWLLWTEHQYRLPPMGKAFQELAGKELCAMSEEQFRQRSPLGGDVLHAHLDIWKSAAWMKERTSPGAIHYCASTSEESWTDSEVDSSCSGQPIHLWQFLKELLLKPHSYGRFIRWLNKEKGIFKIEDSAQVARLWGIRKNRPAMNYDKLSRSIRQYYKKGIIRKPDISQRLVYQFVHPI
The conditions noted are these: protein: recombinant; tags: N-terminal GST; dsDNA, one strand shown. The essentials:
as §1

A further experiment deals with T10, ETV7 (Homo sapiens, UniProt Q9Y603 1-341).
T10 sequence: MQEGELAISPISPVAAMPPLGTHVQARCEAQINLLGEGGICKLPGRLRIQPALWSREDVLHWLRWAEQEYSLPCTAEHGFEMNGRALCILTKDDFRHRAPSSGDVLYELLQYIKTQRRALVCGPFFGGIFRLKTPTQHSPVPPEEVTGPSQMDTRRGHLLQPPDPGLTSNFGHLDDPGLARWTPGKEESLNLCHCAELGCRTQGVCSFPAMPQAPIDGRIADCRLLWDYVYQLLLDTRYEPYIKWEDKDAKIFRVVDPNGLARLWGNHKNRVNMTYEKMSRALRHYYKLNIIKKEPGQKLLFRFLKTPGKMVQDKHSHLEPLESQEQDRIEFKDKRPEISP
To be noted: protein: recombinant; tags: N-terminal GST; dsDNA, one strand shown. In short, it runs like this: as §1

A further experiment has as its target T11, ELF5 (Homo sapiens, UniProt Q9UKW6-2 1-255).
T11 sequence: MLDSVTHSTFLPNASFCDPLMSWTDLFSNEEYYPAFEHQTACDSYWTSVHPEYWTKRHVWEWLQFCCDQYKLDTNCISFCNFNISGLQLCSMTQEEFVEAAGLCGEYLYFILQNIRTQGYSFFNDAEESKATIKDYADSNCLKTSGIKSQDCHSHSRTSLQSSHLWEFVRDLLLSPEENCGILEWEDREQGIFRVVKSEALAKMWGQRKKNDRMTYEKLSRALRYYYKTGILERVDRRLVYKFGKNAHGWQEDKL
The conditions noted are these: protein: recombinant; tags: N-terminal GST; dsDNA, one strand shown. The essentials: as §1

For the next experiment, the target named is T12, ETV3 (Homo sapiens, UniProt P41162-2 1-143).
T12 sequence: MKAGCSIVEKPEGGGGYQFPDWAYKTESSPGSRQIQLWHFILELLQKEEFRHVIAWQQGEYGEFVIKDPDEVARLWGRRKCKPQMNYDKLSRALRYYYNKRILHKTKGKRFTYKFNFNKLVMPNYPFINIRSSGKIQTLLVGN
The conditions noted are these: protein: recombinant; tags: N-terminal GST; dsDNA, one strand shown. In short, it runs like this: as §1

The target of the next experiment is ETV6 (Homo sapiens, UniProt P41212 1-452). The conditions noted are these: protein: recombinant; tags: N-terminal GST; dsDNA, one strand shown. In short, it runs like this: as §1
Chain of ETV6 (P41212 whole entry): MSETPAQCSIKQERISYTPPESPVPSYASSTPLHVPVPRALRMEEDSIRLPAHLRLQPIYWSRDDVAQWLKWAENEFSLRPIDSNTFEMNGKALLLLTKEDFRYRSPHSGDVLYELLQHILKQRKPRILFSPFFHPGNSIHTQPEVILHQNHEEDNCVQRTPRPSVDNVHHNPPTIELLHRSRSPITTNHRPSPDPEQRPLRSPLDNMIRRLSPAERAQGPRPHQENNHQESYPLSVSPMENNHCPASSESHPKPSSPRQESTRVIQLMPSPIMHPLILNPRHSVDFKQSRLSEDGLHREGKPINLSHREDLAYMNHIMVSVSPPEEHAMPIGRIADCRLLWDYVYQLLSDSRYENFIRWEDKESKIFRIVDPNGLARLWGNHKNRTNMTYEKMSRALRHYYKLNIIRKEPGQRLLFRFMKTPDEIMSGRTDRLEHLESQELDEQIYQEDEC

Chain of CRX (O43186 whole entry): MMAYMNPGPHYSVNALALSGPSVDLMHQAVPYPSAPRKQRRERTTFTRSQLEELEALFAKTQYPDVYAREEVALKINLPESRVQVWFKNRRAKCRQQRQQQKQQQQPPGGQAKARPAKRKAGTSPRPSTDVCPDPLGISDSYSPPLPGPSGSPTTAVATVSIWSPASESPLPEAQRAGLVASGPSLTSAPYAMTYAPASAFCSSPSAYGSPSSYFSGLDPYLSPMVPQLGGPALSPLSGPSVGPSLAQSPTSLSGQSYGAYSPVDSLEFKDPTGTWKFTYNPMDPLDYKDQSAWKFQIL
Chain of ETV5 (P41161 whole entry): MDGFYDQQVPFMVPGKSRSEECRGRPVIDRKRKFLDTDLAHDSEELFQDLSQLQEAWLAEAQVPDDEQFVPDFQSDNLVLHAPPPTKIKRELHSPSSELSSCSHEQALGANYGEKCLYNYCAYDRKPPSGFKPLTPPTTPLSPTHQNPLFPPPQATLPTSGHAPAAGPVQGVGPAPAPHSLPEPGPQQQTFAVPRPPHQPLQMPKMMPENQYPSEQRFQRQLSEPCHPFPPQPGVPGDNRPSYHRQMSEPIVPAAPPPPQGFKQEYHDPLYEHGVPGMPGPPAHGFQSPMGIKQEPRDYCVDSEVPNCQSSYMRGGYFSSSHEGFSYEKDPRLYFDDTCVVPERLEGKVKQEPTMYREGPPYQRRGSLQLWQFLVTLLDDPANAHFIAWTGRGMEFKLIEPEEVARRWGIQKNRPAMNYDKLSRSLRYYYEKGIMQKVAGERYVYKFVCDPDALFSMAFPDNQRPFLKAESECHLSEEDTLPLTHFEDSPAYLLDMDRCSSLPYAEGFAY
Chain of ETV1 (P50549 whole entry): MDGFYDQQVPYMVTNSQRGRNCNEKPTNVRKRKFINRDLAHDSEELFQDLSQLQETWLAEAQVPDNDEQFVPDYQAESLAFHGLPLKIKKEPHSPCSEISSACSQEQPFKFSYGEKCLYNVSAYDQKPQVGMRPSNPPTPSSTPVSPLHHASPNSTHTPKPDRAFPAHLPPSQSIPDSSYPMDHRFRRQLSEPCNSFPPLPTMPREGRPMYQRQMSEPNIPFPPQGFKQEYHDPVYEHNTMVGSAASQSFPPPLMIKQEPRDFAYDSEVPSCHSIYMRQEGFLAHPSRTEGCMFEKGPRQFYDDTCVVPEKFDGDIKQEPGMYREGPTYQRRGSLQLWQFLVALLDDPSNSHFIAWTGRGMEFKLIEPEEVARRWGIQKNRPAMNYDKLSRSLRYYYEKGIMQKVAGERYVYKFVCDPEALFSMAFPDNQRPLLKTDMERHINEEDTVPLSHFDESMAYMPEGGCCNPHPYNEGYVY
Chain of HSF1 (Q00613 whole entry): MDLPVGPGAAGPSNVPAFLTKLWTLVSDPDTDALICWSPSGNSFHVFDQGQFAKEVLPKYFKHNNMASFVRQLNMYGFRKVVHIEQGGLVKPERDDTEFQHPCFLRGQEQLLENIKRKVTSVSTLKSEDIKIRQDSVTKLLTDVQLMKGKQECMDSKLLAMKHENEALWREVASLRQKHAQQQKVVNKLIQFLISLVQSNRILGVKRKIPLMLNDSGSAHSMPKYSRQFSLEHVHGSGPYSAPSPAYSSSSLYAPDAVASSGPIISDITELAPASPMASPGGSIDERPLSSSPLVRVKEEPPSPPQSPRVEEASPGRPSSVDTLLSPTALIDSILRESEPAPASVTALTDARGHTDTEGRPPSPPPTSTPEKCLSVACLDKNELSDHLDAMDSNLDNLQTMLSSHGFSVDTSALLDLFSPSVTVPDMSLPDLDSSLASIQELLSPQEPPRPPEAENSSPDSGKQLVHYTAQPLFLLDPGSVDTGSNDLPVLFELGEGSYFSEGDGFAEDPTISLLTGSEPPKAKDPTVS
Chain of ELF4 (Q99607 whole entry): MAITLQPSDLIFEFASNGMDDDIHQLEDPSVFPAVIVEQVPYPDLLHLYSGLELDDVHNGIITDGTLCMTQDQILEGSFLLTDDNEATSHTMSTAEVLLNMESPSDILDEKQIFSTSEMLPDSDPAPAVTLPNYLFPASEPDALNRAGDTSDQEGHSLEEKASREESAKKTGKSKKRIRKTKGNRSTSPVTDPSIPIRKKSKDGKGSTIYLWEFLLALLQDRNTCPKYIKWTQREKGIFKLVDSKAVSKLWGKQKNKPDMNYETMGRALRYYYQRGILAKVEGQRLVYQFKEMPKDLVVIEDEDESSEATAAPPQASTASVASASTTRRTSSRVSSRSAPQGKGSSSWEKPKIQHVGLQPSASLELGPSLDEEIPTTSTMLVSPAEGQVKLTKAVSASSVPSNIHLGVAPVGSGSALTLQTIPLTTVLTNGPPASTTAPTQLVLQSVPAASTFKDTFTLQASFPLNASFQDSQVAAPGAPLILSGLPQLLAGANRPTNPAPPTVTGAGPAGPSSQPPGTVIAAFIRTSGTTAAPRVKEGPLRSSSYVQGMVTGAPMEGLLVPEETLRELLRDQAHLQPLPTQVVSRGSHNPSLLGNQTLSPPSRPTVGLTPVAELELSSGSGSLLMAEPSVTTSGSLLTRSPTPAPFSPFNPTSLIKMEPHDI

For AAATGT, the binding signal in the experiment with FEV was 1.27 fold enrichment (6-mer frequency, TF over GST control); in the experiment with ETV5 it was 1.28 fold enrichment (6-mer frequency, TF over GST control); with HSF1, 1.19 fold enrichment (6-mer frequency, TF over GST control); with SPIC it was 1.25 fold enrichment (6-mer frequency, TF over GST control); with ELF4, 1.27 fold enrichment (6-mer frequency, TF over GST control); with ELK4 it was 1.4 fold enrichment (6-mer frequency, TF over GST control). For the same sequence, the binding signal is 1.36 fold enrichment (6-mer frequency, TF over GST control) with ETV2; 1.54 fold enrichment (6-mer frequency, TF over GST control) with ELF3; 1.04 fold enrichment (6-mer frequency, TF over GST control) with CRX; 1.39 fold enrichment (6-mer frequency, TF over GST control) with ETV1; 1.27 fold enrichment (6-mer frequency, TF over GST control) with ERF; 1.33 fold enrichment (6-mer frequency, TF over GST control) with ETV3L. Also, the binding signal with ETS2 was 1.44 fold enrichment (6-mer frequency, TF over GST control); with SPDEF, 1.27 fold enrichment (6-mer frequency, TF over GST control); with ETV7 it was 1.27 fold enrichment (6-mer frequency, TF over GST control); in the experiment with ELF5, 1.48 fold enrichment (6-mer frequency, TF over GST control); with ETV3, 1.3 fold enrichment (6-mer frequency, TF over GST control); with ETV6, 1.31 fold enrichment (6-mer frequency, TF over GST control).
